# According to ChEMBL document CHEMBL2218924, “A broad activity screen in support of a chemogenomic map for kinase signalling research and drug discovery” (Biochem J, 2013):
# What was measured:
# [1] = biological target: Protein kinase C eta type (Homo sapiens) (UniProt P24723); conditions: at 1 µM
# [2] = biological target: Protein kinase C eta type (Homo sapiens) (UniProt P24723); conditions: at 10 µM
# [3] = biological target: Protein kinase C theta type (Homo sapiens) (UniProt Q04759); conditions: at 1 µM
# [4] = biological target: Protein kinase C theta type (Homo sapiens) (UniProt Q04759); conditions: at 10 µM
# [5] = biological target: T1, Protein kinase C iota type (Homo sapiens) (UniProt P41743); conditions: at 10 µM
# T1 sequence (whole entry): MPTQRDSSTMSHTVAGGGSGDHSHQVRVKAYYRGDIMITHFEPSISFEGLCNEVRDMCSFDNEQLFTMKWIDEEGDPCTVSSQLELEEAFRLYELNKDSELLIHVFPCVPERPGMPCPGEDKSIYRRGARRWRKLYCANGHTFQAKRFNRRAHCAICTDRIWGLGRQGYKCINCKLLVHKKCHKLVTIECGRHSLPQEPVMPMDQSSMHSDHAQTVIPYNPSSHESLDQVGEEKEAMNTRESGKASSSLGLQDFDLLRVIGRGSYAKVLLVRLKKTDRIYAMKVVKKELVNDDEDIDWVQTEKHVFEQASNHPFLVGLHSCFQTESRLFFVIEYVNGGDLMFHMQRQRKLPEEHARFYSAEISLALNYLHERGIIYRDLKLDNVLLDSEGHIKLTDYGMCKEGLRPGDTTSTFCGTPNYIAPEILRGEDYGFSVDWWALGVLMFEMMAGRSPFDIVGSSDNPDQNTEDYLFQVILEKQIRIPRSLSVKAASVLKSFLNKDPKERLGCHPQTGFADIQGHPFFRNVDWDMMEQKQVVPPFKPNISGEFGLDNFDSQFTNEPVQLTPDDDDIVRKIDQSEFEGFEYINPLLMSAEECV
# [6] = biological target: T2, Serine/threonine-protein kinase D1 (Homo sapiens) (UniProt Q15139); conditions: at 1 µM
# T2 sequence (whole entry): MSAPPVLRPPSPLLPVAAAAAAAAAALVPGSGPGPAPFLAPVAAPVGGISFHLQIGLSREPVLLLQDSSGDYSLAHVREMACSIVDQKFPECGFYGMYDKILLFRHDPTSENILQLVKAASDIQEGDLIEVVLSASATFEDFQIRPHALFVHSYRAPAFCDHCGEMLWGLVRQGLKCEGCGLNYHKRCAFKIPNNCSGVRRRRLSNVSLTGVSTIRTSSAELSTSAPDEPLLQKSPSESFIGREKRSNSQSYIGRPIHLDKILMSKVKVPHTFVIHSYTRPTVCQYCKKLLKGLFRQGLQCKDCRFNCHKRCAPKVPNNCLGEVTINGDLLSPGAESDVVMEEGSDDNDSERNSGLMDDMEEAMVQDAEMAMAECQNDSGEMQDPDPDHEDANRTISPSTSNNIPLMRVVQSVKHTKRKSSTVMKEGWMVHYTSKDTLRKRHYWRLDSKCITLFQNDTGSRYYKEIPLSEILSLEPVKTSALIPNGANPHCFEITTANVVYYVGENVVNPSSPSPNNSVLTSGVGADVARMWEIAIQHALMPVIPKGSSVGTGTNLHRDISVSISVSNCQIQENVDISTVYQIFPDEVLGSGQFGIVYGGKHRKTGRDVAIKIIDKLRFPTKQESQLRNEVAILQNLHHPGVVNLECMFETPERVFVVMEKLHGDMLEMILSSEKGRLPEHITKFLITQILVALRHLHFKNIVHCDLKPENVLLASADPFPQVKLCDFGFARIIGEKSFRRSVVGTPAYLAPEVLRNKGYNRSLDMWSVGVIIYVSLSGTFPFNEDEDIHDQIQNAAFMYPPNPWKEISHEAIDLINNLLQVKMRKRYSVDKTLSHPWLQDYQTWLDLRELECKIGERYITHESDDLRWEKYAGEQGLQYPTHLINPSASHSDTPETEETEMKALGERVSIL
# [7] = biological target: T2, Serine/threonine-protein kinase D1 (Homo sapiens); conditions: at 10 µM
# [8] = biological target: T3, Serine/threonine-protein kinase D2 (Homo sapiens) (UniProt Q9BZL6); conditions: at 1 µM
# T3 sequence (whole entry): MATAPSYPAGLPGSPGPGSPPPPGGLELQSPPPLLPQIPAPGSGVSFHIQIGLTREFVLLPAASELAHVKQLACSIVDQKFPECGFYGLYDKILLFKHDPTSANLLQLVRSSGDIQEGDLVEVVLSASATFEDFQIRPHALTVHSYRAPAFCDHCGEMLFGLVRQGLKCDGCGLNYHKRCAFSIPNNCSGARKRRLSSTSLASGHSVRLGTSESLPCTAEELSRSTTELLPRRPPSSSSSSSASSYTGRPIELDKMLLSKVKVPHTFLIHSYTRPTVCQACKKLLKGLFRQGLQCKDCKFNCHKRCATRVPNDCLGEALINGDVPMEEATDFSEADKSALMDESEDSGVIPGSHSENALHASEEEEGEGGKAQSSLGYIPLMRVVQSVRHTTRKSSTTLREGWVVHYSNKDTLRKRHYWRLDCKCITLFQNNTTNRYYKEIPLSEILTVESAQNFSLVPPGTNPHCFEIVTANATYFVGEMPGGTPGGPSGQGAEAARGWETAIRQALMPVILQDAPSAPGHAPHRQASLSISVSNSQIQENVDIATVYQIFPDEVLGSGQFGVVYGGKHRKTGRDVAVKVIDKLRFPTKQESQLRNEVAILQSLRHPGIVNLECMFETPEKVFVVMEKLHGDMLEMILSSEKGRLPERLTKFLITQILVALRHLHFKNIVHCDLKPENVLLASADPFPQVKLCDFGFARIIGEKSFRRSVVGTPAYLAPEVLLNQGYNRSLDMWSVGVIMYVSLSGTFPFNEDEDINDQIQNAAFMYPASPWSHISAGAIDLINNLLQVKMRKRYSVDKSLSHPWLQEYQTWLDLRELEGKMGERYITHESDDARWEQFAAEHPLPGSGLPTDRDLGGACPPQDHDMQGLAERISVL
# [9] = biological target: T3, Serine/threonine-protein kinase D2 (Homo sapiens); conditions: at 10 µM
# [10] = biological target: T4, cGMP-dependent protein kinase 1 (Homo sapiens) (UniProt Q13976); conditions: at 10 µM
# T4 sequence (whole entry): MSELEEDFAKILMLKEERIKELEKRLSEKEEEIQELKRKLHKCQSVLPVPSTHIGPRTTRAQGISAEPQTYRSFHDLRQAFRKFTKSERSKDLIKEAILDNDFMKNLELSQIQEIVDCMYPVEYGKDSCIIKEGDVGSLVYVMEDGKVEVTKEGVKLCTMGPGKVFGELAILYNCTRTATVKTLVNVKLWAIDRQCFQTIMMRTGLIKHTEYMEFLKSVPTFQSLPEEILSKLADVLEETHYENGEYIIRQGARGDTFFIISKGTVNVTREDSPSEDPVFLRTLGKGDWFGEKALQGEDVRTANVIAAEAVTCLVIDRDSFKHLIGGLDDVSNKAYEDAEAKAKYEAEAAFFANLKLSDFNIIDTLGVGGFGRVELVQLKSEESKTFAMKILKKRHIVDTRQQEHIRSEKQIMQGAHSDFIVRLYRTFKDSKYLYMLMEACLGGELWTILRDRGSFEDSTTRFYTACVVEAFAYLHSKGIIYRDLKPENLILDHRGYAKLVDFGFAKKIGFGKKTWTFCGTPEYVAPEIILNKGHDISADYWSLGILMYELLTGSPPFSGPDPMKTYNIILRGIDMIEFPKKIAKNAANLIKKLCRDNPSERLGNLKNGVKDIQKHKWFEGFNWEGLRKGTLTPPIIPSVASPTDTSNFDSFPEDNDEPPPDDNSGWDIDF
# [11] = biological target: T5, MAP kinase-activated protein kinase 5 (Homo sapiens) (UniProt Q8IW41); conditions: at 1 µM
# T5 sequence (whole entry): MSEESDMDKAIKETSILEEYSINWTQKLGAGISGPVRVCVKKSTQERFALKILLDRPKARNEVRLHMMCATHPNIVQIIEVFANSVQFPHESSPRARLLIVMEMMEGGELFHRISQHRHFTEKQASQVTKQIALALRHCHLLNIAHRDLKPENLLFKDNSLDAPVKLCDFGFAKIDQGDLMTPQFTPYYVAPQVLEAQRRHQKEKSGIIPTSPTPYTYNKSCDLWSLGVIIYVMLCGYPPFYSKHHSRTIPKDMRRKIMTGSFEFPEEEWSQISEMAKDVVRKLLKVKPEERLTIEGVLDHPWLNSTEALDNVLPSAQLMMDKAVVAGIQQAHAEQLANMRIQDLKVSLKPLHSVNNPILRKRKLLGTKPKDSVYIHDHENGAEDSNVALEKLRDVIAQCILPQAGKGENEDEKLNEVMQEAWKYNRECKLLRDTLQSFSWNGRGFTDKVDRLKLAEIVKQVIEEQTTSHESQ
# [12] = biological target: T5, MAP kinase-activated protein kinase 5 (Homo sapiens); conditions: at 10 µM
# [13] = biological target: Tyrosine-protein kinase FRK (Homo sapiens) (UniProt P42685); conditions: at 1 µM
# [14] = biological target: Tyrosine-protein kinase FRK (Homo sapiens) (UniProt P42685); conditions: at 10 µM
# [15] = biological target: T4, cGMP-dependent protein kinase 1 (Homo sapiens); conditions: at 1 µM
# [16] = biological target: T1, Protein kinase C iota type (Homo sapiens); conditions: at 1 µM
# [17] = biological target: Serine/threonine-protein kinase N2 (Homo sapiens) (UniProt Q16513); conditions: at 10 µM
# Serine/threonine-protein kinase N2 (Homo sapiens), sequence (Q16513 whole entry, looked up): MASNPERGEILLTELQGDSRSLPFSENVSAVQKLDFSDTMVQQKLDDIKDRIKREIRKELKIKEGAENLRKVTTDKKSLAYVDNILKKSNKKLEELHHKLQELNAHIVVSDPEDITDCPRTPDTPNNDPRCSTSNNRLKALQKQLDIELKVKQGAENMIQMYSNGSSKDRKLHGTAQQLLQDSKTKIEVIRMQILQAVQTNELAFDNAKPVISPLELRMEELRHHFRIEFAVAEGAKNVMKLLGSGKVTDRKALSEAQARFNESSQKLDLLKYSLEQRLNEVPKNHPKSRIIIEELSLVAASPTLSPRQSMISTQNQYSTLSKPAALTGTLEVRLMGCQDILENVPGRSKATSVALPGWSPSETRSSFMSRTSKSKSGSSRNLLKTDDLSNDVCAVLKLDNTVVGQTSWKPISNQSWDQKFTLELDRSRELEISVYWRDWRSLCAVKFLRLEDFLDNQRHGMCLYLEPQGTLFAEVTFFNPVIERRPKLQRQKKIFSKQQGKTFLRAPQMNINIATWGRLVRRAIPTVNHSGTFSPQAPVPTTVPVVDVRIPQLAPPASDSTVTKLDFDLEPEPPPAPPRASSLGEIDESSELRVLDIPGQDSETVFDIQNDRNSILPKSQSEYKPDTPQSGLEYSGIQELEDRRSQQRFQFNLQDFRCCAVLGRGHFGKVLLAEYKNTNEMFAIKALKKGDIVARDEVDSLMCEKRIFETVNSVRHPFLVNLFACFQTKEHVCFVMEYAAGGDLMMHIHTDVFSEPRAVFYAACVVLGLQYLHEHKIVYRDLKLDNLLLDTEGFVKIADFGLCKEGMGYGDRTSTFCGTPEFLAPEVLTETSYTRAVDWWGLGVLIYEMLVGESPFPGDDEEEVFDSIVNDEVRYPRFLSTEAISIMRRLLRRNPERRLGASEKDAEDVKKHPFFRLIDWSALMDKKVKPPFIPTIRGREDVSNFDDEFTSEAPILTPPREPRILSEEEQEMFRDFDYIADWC
# Tyrosine-protein kinase FRK (Homo sapiens), sequence (P42685 whole entry): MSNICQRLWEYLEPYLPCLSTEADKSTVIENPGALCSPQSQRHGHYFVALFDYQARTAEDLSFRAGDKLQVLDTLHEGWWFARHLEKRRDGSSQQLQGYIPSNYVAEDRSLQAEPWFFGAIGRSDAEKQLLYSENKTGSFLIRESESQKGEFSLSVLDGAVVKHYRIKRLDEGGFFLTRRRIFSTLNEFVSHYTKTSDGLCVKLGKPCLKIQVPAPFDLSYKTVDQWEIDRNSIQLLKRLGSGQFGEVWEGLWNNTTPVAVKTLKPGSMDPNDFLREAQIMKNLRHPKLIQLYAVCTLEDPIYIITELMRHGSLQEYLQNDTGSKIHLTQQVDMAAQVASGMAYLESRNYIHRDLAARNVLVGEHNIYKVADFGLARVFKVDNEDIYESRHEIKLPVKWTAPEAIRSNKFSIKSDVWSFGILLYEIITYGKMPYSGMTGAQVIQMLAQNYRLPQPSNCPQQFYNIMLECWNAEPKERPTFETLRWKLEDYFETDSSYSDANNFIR
# Protein kinase C theta type (Homo sapiens), sequence (Q04759 whole entry, looked up): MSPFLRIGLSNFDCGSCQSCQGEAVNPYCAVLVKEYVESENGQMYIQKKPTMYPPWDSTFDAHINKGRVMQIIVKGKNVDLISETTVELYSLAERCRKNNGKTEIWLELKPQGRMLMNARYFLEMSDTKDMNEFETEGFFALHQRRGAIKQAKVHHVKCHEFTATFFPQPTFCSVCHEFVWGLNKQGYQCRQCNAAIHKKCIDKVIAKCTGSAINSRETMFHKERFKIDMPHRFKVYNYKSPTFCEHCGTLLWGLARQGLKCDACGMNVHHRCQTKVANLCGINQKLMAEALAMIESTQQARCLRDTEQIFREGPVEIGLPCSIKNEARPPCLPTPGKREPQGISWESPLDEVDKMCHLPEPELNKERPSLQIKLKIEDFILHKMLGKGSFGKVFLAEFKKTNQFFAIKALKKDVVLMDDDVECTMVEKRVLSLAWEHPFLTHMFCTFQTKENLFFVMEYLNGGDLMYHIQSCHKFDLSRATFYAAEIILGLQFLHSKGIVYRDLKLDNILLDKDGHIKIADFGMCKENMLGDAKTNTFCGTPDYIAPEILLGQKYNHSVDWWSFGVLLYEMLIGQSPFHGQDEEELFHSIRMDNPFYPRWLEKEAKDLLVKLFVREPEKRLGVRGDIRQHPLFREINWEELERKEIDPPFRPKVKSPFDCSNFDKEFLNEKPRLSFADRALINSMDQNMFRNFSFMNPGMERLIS
# Protein kinase C eta type (Homo sapiens), sequence (P24723 whole entry): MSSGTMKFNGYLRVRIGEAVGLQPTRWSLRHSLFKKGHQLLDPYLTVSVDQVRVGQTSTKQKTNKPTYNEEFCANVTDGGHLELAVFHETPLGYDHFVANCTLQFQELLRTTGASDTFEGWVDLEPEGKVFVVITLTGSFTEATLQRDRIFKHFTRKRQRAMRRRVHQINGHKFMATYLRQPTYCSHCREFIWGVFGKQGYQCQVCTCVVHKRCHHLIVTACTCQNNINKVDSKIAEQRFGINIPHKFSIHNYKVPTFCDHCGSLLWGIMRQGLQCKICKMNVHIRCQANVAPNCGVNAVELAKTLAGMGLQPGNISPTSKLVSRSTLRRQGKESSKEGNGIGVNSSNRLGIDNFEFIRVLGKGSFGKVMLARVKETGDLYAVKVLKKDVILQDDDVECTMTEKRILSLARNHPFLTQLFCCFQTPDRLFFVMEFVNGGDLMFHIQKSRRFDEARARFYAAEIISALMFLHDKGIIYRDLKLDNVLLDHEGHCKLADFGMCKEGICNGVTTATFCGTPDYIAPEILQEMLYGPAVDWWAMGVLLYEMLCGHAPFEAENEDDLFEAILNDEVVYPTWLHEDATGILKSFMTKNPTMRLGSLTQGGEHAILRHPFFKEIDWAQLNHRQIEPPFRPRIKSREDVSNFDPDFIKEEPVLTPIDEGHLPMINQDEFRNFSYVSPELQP
compound,measurement,setting,value
CC(C)[C@H](CO)Nc1nc(Nc2cc(N)cc(Cl)c2)c2ncn(C(C)C)c2n1,residual activity,[1],97%
same,residual activity,[2],99%
same,residual activity,[3],77%
same,residual activity,[4],23%
same,residual activity,[5],89%
same,residual activity,[6],99%
same,residual activity,[7],81%
same,residual activity,[8],96%
same,residual activity,[9],99%
same,residual activity,[10],80%
same,residual activity,[11],92%
same,residual activity,[12],56%
same,residual activity,[13],72%
same,residual activity,[14],11%
N#C/C(=C\c1ccc(O)c(O)c1)C(=O)NCc1ccccc1,residual activity,[2],82%
same,residual activity,[9],102%
same,residual activity,[11],72%
same,residual activity,[12],59%
O=c1cc(N2CCOCC2)oc2c(-c3ccccc3)cccc12,residual activity,[2],66%
same,residual activity,[5],63%
same,residual activity,[15],80%
same,residual activity,[10],81%
COc1ccc(CNC(=O)Nc2ncc([N+](=O)[O-])s2)cc1,residual activity,[16],110% (inactive)
same,residual activity,[5],110%
same,residual activity,[17],81%
CCOc1nc(NC(=O)Cc2cc(OC)ccc2OC)cc(N)c1C#N,residual activity,[7],54%
same,residual activity,[17],82%
same,residual activity,[14],74%
COc1ccc(Cl)cc1NC(=O)Nc1cc(C)nc2ccccc12,residual activity,[3],89%
same,residual activity,[4],92%
same,residual activity,[16],88% (inactive)
same,residual activity,[5],86%
same,residual activity,[6],95%
same,residual activity,[7],87%
same,residual activity,[15],79%
same,residual activity,[10],88%
same,residual activity,[13],94%
same,residual activity,[14],129%
CC(C)N(CCC(=O)c1ccc2ccccc2c1)Cc1ccccc1,residual activity,[2],76%
same,residual activity,[16],77% (inactive)
same,residual activity,[5],72%
same,residual activity,[6],74%
same,residual activity,[7],84%
same,residual activity,[11],82%
same,residual activity,[12],72%
